The list is not random: actives were taken first. Their share in the collection is about 10%.
GPT2 inhibitor: Primary qHTS assay for inhibitors of Glutamate pyruvate transaminase 2 (GPT2) | 100,000 tested, 0.25% active | AID 1671188, 2021 | Alanine aminotransferase 2 (Homo sapiens), Q8TD30 | Recombinant GPT2, coupled pyruvate oxidase/HRP Amplex Red fluorescence | Potency, µM (highest dose often 57.7 µM), most hits filed as inhibitors; also: nearly all actives have a fitted effect of over 60% in size
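Recombinant GPT2 (10ng/uL) with 250uM a-KG and 2mM L-alanine, 30 min at room temperature, in HEPES pH 7.5 buffer. Pyruvate detected by pyruvate oxidase/HRP/Amplex Red fluorescence after 30 min in the dark; AOA (50uM) as positive control.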
3T3 cytotox: Cytotoxic Profiling in NIH 3T3 Cell Line of Diverse Libraries Using Quantitative High-Throughput Screening | NIH 3T3 viability, CellTiter-Glo ATP luminescence, 48-72 h | Potency, µM (titrated, usually from 96.7 µM), actives largely listed as inhibitors | 94,000 tested, 4.3% active | AID 1345082, 2018; also: nearly all actives have a fitted effect of over 55% in size
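Cells were seeded at 400 per well, treated with pin-transferred compound, and kept 48 or 72 hr at 37 °C before CellTiter-Glo addition and luminescence imaging of cellular ATP.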
HEK293 tox: Cytotoxic Profiling in HEK 293 Cell Line of Diverse Libraries Using Quantitative High-Throughput Screening; Potency, µM (top dose mostly 115 µM), usual class: inhibitors; 94,000 tested, 6.6% active; AID 1345083, 2018; HEK 293 viability, ATP luminescence (CellTiter-Glo), 48-72 h; also: nearly all actives have a fitted effect of over 60% in size
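Cells seeded first (HEK 293, 250 cells/well), then compound added by pintool. Incubation ran 48 or 72 hr at 37 degree Celsius. CellTiter-Glo was added and luminescence imaged after 10 min at room temperature.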
hNpr1 antagonist: Natriuretic polypeptide receptor (hNpr1) antagonism - Primary qHTS; Atrial natriuretic peptide receptor 1 (Homo sapiens), P16066; HEK293 hNpr1 GloSensor cGMP, ANP-stimulated luminescence; Potency, µM (titrated, usually from 46.3 µM), hits mostly inhibitors; 76,000 tested, 1.6% active; calls by dose curve; also: nearly all actives have a fitted effect of over 60% in size
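HEK293 cells stably expressing human Npr1 and cGMP GloSensor pGS-40F, loaded 2 h with 2% GloSensor reagent, given compound 30 min at room temperature. Luminescence read before and 20 min after 0.1 nM hNppA.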
Luciferase inh: Firefly luciferase inhibition profiling of diverse chemical library using quantitative high-throughput screening; purified P. pyralis luciferase, luminescence, biochemical; Potency, µM (series often up to 115 µM), hits mostly inhibitors; 76,000 tested, 2.5% active; AID 1347043, 2019; also: nearly all actives have a fitted effect of over 65% in size
Target sequence (P08659 whole entry, looked up): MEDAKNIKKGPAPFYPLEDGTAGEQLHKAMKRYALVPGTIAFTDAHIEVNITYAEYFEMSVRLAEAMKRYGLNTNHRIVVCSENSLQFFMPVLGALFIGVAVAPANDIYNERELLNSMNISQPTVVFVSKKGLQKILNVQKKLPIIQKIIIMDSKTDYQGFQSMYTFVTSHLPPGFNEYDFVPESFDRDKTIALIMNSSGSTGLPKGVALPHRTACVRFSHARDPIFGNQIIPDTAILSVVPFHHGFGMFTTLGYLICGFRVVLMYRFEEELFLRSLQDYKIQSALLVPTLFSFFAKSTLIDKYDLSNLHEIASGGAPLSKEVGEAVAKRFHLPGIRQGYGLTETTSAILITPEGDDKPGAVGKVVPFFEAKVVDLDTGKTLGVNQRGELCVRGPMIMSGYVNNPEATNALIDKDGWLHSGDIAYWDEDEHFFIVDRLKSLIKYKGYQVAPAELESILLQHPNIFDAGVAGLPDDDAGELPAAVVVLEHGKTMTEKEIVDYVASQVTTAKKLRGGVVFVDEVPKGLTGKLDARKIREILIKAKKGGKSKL
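Inhibitors were tested against purified firefly luciferase in a biochemical, low-substrate format (both substrates at 10uM) and luminescence measured with a CCD imager.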
Hits are given with their value. Unless noted, calls follow the shape of the dose curve; as a rule, active = well fitted curve in the direction sought with a large enough effect; inconclusive = small, poorly fitted or top-dose-only effect, or another doubt; inactive = no such curve, though single readings can be large; an effect the other way counts as inactive or inconclusive.

What do the screens show for `Cc1ccccc1OCC(=O)N1CCc2c(nc3cc(-c4ccccc4Cl)[nH]n3c2=O)C1`?
GPT2 inhibitor: inactive; 3T3 cytotox: inconclusive; HEK293 tox: inconclusive; hNpr1 antagonist: inactive; Luciferase inh: inactive

How did O=c1cc(-c2ccccn2)oc2c(NC3CCOCC3)nccc12 do in these assays?
GPT2 inhibitor: inactive; 3T3 cytotox: 14µM; HEK293 tox: inactive; hNpr1 antagonist: inactive; Luciferase inh: inactive

What do the screens show for `O=C(c1cccc(F)c1)N1CC(Oc2cccc(-c3nc(-c4ccccc4)no3)c2)C1`?
GPT2 inhibitor: inactive; 3T3 cytotox: inconclusive; HEK293 tox: inconclusive; hNpr1 antagonist: inactive; Luciferase inh: inconclusive

How did CC(C)N1CCC(CCNC(=O)CCC[C@H]2NC[C@@H]3C[C@H]2CN(Cc2ccccc2)C3)CC1 do in these assays?
GPT2 inhibitor: inactive; 3T3 cytotox: inactive; HEK293 tox: inactive; hNpr1 antagonist: inactive; Luciferase inh: inactive

How did C=CCn1cc2c3c(cccc31)[C@H](CC(C)C)N[C@H](C(=O)NCc1ccc(OC)cc1)C2 do in these assays?
GPT2 inhibitor: inactive; 3T3 cytotox: inactive; HEK293 tox: inactive; hNpr1 antagonist: inactive; Luciferase inh: inactive

What do the screens show for `COc1ccc(NC(=O)c2cc(C(C)(C)C)nc3c2cnn3C)cc1`?
GPT2 inhibitor: inactive; 3T3 cytotox: inconclusive; HEK293 tox: 63µM

What do the screens show for `CNC(=O)c1cc(C2CC2)nc2c1c(C1CCN(C(=O)Cc3ccccc3)CC1)nn2C`?
3T3 cytotox: inactive; HEK293 tox: 89.1µM

How did COc1cc(OC)cc(C(=O)N2CCC3(C2)NC(=O)N(Cc2ccc(Cl)cc2)C3=O)c1 (stereo not given) do in these assays?
GPT2 inhibitor: inactive; 3T3 cytotox: inconclusive; HEK293 tox: inconclusive; hNpr1 antagonist: inactive; Luciferase inh: inactive

Results for Cc1cccc(-c2ccccc2CN)c1 ?
GPT2 inhibitor: inactive; 3T3 cytotox: inactive; HEK293 tox: inactive

What do the screens show for `N#Cc1ccc(C(=O)Nc2ccc([C@@H](O)[C@H]3COCC(=O)N3)cc2)cc1`?
GPT2 inhibitor: inactive; 3T3 cytotox: inactive; HEK293 tox: inactive; hNpr1 antagonist: inactive; Luciferase inh: inactive

Results for O=C(Cc1ccccc1)N1CCCN(c2cc(-c3ccc(Cl)cc3)[nH]n2)CC1 ?
GPT2 inhibitor: inactive; 3T3 cytotox: inconclusive; HEK293 tox: 39.8µM; hNpr1 antagonist: inconclusive; Luciferase inh: inactive

Results for COc1ccc(-c2nc(C)nc3c2CCN(Cc2cccc4ccccc24)CC3)cc1 ?
GPT2 inhibitor: inactive; 3T3 cytotox: inconclusive; HEK293 tox: 39.8µM; hNpr1 antagonist: inactive; Luciferase inh: inactive

Results for CN1Cc2ccc(NCc3ccccc3)nc2C(C)(C(=O)NCc2cccnc2)C1 (stereo not given) ?
GPT2 inhibitor: inactive; 3T3 cytotox: inconclusive; HEK293 tox: inconclusive; hNpr1 antagonist: inactive; Luciferase inh: inactive

How did O=C(NC1C[C@H]2CC[C@@H](C1)N2C(=O)Cc1ccc(Cl)cc1)c1ccncc1 (stereo not given in full) do in these assays?
GPT2 inhibitor: inactive; 3T3 cytotox: inactive; HEK293 tox: inactive; hNpr1 antagonist: inactive; Luciferase inh: inactive

Results for O=C(O)c1ccc(-c2nc3ncccc3[nH]2)cc1 ?
GPT2 inhibitor: inactive; 3T3 cytotox: inactive; HEK293 tox: inactive; hNpr1 antagonist: inactive; Luciferase inh: inactive

How did CC(=O)Nc1ccc(CN2CCC3(CC2)CC(=O)c2ccc(Cl)cc2O3)cc1 do in these assays?
GPT2 inhibitor: inactive; 3T3 cytotox: inconclusive; HEK293 tox: 50µM; hNpr1 antagonist: inactive; Luciferase inh: inactive

What do the screens show for `CN(CCc1nc2ccc(Cl)cc2[nH]1)c1cc(C2CC(O)C2)nc(N)n1` (stereo not given)?
GPT2 inhibitor: inactive; 3T3 cytotox: inactive; HEK293 tox: inactive; hNpr1 antagonist: inactive; Luciferase inh: inactive

Results for CCCN1CCC2(CCN([S+](=O)([O-])c3cccs3)CC2)Oc2ccccc21 ?
GPT2 inhibitor: inactive; 3T3 cytotox: inconclusive; HEK293 tox: 45µM; hNpr1 antagonist: inactive; Luciferase inh: inactive

How did COc1cccc(C(=O)Nc2cc(-c3ccncc3)nn2-c2ccccc2)c1 do in these assays?
GPT2 inhibitor: inactive; 3T3 cytotox: inconclusive; HEK293 tox: inconclusive

How did CCc1cc(=O)n(CC(=O)Nc2cc(OC)c(OC)c(OC)c2)c(-c2ccccc2)n1 do in these assays?
GPT2 inhibitor: inactive; 3T3 cytotox: inconclusive; HEK293 tox: 45µM; hNpr1 antagonist: inconclusive; Luciferase inh: inactive

Results for CC(C)n1ccnc1CN1CCCC12CCN(c1ccc(C(F)(F)F)cn1)CC2 ?
GPT2 inhibitor: inactive; 3T3 cytotox: inconclusive; HEK293 tox: 35µM; hNpr1 antagonist: inactive; Luciferase inh: inactive

Results for O=C(CCc1c[nH]c2ccccc12)NC1CCCc2c1[nH]c1ccc(F)cc21 (stereo not given) ?
GPT2 inhibitor: inactive; 3T3 cytotox: 39.8µM; HEK293 tox: inconclusive; hNpr1 antagonist: inactive; Luciferase inh: inactive

What do the screens show for `COc1ccc(-c2cc(N3CCCN(C(=O)Cc4ccc(C)cc4)CC3)n[nH]2)cc1`?
GPT2 inhibitor: inconclusive; 3T3 cytotox: inconclusive; HEK293 tox: inconclusive; hNpr1 antagonist: inconclusive; Luciferase inh: inactive

How did O=C(c1ccccc1F)N1CCC2(CC1)NCCc1c2[nH]c2ccccc12 do in these assays?
GPT2 inhibitor: inactive; 3T3 cytotox: inactive; HEK293 tox: 79µM; hNpr1 antagonist: inactive; Luciferase inh: inactive

How did CCN(Cc1ccncc1)C(=O)c1cc(CN2CCC(Cc3ccccc3)CC2)on1 do in these assays?
GPT2 inhibitor: inactive; 3T3 cytotox: inconclusive; HEK293 tox: inconclusive; hNpr1 antagonist: inconclusive; Luciferase inh: inactive

Results for Cc1noc2c(NC3CCN(C)CC3)cc(-c3cccc(C(F)(F)F)c3)nc12 ?
GPT2 inhibitor: inactive; 3T3 cytotox: inconclusive; HEK293 tox: 40µM; hNpr1 antagonist: inactive; Luciferase inh: inactive

How did CC(C)C[C@@H]1N[C@H](C(=O)NCc2ccncc2)Cc2cn(Cc3ccncc3)c3cccc1c23 do in these assays?
GPT2 inhibitor: inactive; 3T3 cytotox: inconclusive; HEK293 tox: 50µM; hNpr1 antagonist: inactive; Luciferase inh: inactive

What do the screens show for `COc1cccc(-c2nc(N3CCOCC3)cc3c2CN(C)C3=O)c1`?
GPT2 inhibitor: inactive; 3T3 cytotox: 15.8µM; HEK293 tox: inconclusive; hNpr1 antagonist: inactive; Luciferase inh: inactive

What do the screens show for `Cc1ccccc1-c1cnc2[nH]cc(CC(=O)NC3CCOCC3)c2c1`?
GPT2 inhibitor: inconclusive; 3T3 cytotox: inconclusive; HEK293 tox: inconclusive; hNpr1 antagonist: inactive; Luciferase inh: inactive

How did Cn1cccc1C(=O)N1CCCC(n2cc(-c3nc(-c4ccccc4)no3)nn2)C1 (stereo not given) do in these assays?
GPT2 inhibitor: inactive; 3T3 cytotox: inconclusive; HEK293 tox: inconclusive; hNpr1 antagonist: inconclusive; Luciferase inh: 79.4µM

How did CCc1nc2c(c(-c3ccc(Cl)cc3)n1)CN(Cc1cccc(F)c1)CC2 do in these assays?
GPT2 inhibitor: inactive; 3T3 cytotox: 11µM; HEK293 tox: 20µM; hNpr1 antagonist: inactive; Luciferase inh: inactive
